{"source": "ChEMBL document CHEMBL1157539", "about": "“Thousands of chemical starting points for antimalarial lead identification” (Nature, 2010)", "data": [{"test_system": "Plasmodium falciparum", "experiment": "GSK_TCMDC: Inhibition of Plasmodium falciparum Dd2 in whole red blood cells, using parasite LDH activity as an index of growth. Test compounds present at 2uM", "assay_type": "functional", "units": {"Inhibition": "%"}, "values": [{"molecule": "Cc1ccc(C)c(Cn2ccc3nc(Cl)nc(Cl)c32)c1", "Inhibition": 68}, {"molecule": "COc1cc2nc(N(C)C)nc(Nc3ccc(OCc4ccccc4)cc3)c2cc1OC", "Inhibition": 100}, {"molecule": "Nc1nc(N)c2cc(CNc3ccc(Cl)c(Cl)c3)ccc2n1", "Inhibition": 55}, {"molecule": "O=C(NCCCCN1CC=C(c2ccc3c(c2OCC2CC2)CCCC3)CC1)c1ccc(-c2ccc(C(F)(F)F)cc2)cc1", "Inhibition": 60}, {"molecule": "C=C[C@]1(C)C[C@@H](OC(=O)CSC2CN3CCC2C3)[C@@]2(C)C3C(=O)CC[C@@]3(CC[C@H]2C)[C@@H](C)[C@@H]1O.Cl", "note": "(some centres undefined)", "Inhibition": 75}, {"molecule": "CCN(CC)CCNC(=O)c1ccc(NC(=O)c2cc3c(C)nn(-c4ccc(Cl)cc4)c3s2)cc1.Cl", "Inhibition": 78}, {"molecule": "CC1CCN(Cc2c(O)ccc3c(O)c(-c4nc5ccccc5s4)c(=N)oc23)CC1", "Inhibition": 99}, {"molecule": "C#CCOc1ccc2ccccc2c1CNCCCCCCNCc1c(OCC#C)ccc2ccccc12.CS(=O)(=O)O", "Inhibition": 98}, {"molecule": "CC(C)(CNC(=O)[C@H]1CCCN1)c1nc(-c2ccc(Cl)c(O)c2)c(-c2ccncc2)[nH]1.Cl", "Inhibition": 95}, {"molecule": "Cc1cc(N2CCN(C(=O)OC(C)(C)C)CC2)ccc1N", "Inhibition": 38}, {"molecule": "COc1ccc(-c2cnc3[nH]cc(-c4ccc(C(=O)O)c(C)c4)c3c2)cn1.O=C(O)C(F)(F)F", "Inhibition": 99}, {"molecule": "CS(=O)(=O)Cc1ccc(Nc2ncc(Cl)c(Nc3cccnc3C(N)=O)n2)cc1.Cl", "Inhibition": 97}, {"molecule": "COc1ccc(NC(=O)Nc2cccc(-c3ccc(-c4nc5cccc(C)c5[nH]4)s3)c2)cc1", "Inhibition": 32}, {"molecule": "CC(C)(C)c1ccc2oc(=O)n(C3CCN(C(=O)c4ccc([N+](=O)[O-])o4)CC3)c2c1", "Inhibition": 87}, {"molecule": "COc1ccccc1N1CCN(CCCCNC(=O)c2ccc(NC(=O)c3cc(Cl)cc(Cl)c3)cc2)CC1", "Inhibition": 75}, {"molecule": "CCCN1CCN(c2ccc(NS(=O)(=O)c3ccc(C(=O)Nc4ccc(Cl)cc4)cc3)cc2)CC1.O=C(O)C(F)(F)F", "Inhibition": 50}, {"molecule": "CN(C)Cc1cccc(-c2ccc(NC(=O)c3ccc4c(=O)n(CC5CCCO5)cnc4c3)cc2)c1", "note": "(centres undefined)", "Inhibition": 14}, {"molecule": "CN1CCN(CCCN(Cc2ccc(-c3ccc(CNC4CCCC4)cc3)cc2)C(=O)CCC2CCCC2)CC1.O=C(O)C(F)(F)F", "Inhibition": 96}, {"molecule": "COc1ccc(CNCc2ccc(-c3cccc(-c4nc5cc(C(F)(F)F)ccc5[nH]4)c3)cc2)cc1.O=C(O)C(F)(F)F", "Inhibition": 100}, {"molecule": "Cn1nc(-c2ccc(NC(=O)Nc3cc(C(F)(F)F)ccc3F)cc2)c2cnc(NCCc3c[nH]cn3)nc21.O=C(O)C(F)(F)F", "Inhibition": 56}, {"molecule": "Cl.Nc1c2c(nc3ccc(NC(=O)CCCCCc4ccccc4)cc13)CCCC2", "Inhibition": 36}, {"molecule": "COc1cc(NC(=O)c2cccs2)c(OC)cc1NC(=O)Nc1cccc(Cl)c1", "Inhibition": 10}, {"molecule": "CC(C)(C)Cn1cc(-c2ccc(C(=O)NCCc3ccc(S(C)(=O)=O)cc3)cc2)c(N)n1.CC(C)(C)Cn1ncc(-c2ccc(C(=O)NCCc3ccc(S(C)(=O)=O)cc3)cc2)c1N.O=C(O)C(F)(F)F", "Inhibition": 10}, {"molecule": "Cn1cc(C2CCN(CCCCNC(=O)c3ccc(-c4ccc(C(F)(F)F)cc4)c(CO)c3)CC2)c2ccccc21", "Inhibition": 16}, {"molecule": "CCCCCCN1CCCN(Cc2ccc(C(=O)Nc3ccc(C(C)C)cc3)cc2)CC1.O=C(O)C(F)(F)F", "Inhibition": 50}, {"molecule": "Cc1cc(=NN=Cc2ccccn2)c2cc(C(F)(F)F)ccc2[nH]1", "Inhibition": 100}, {"molecule": "Cc1[nH]c(C)c(-c2ccc(-c3ccccc3Cl)nc2)c(=O)c1Br", "Inhibition": 96}, {"molecule": "COc1ccc(CNCc2cccc(-c3cccc(-c4nc5cccc(C)c5[nH]4)c3)c2)cc1.O=C(O)C(F)(F)F", "Inhibition": 60}, {"molecule": "O=C(Nc1ccc(-c2nc3ccccc3[nH]2)cc1)C1CCCN(C2CCC2)C1", "note": "(centres undefined)", "Inhibition": 5}, {"molecule": "COC(=O)CCCCCOc1cc(Cc2cnc(N)nc2N)cc(OC)c1OC", "Inhibition": 0}, {"molecule": "Cc1[nH]c(C)c(-c2ccc(-c3ccc(C(F)F)cc3)nc2)c(=O)c1Cl", "Inhibition": 96}, {"molecule": "Cc1noc(-c2ccc3c(c2)CCN(CCC2CCC(NC(=O)/C=C/c4cccc(Cl)c4)CC2)CC3)n1.Cl", "note": "(centres undefined)", "Inhibition": 24}, {"molecule": "COc1ccc2nccc([C@@H](O)CN3CCC(NC(=O)c4ccc(-c5ccccc5)s4)CC3)c2c1", "Inhibition": 81}, {"molecule": "c1ccc(OCCOc2ccc(Nc3ccnc4cc5ccccc5cc34)cc2)cc1", "Inhibition": 96}, {"molecule": "O=C(NCCCCN1CCC(c2c[nH]c3ccc(-c4ccccc4)cc23)CC1)c1ccc(-c2ccccc2)cc1.O=C(O)C(=O)O", "Inhibition": 40}, {"molecule": "Cc1cc(-c2nc3cc(C(=N)N)ccc3[nH]2)c(C)cc1-c1nc2cc(C(=N)N)ccc2[nH]1.Cl", "Inhibition": 97}, {"molecule": "COc1ccc(CNCc2cccc(-c3ccc(-c4nc5cccc(C)c5[nH]4)cc3)c2)cc1.O=C(O)C(F)(F)F", "Inhibition": 70}, {"molecule": "COc1ccc(CNC2CCN(C)CC2)cc1-c1ccc(S(=O)(=O)NCc2ccccc2)c(F)c1.O=C(O)C(F)(F)F", "Inhibition": 97}, {"molecule": "N#Cc1ccc(-c2ccc(C(=O)NC3CCN(CCN4CCC(c5cn(CCOC6CCCCO6)c6ccccc56)CC4)CC3)cc2)cc1", "note": "(centres undefined)", "Inhibition": 86}]}]}
